According to PubChem BioAssay (NCATS):
Values joined by “and” are separate entries in the source; they are usually repeats but may differ in a detail not shown here. Equal values may be shown once. Inconclusive results are not listed. The source holds several records for some structures; these can differ, active in one and inactive in another. Active and inactive are the calls of the source. Unless noted, calls follow the shape of the dose curve; as a rule, active = well fitted curve in the direction sought with a large enough effect; inconclusive = small, poorly fitted or top-dose-only effect, or another doubt; inactive = no such curve, though single readings can be large; an effect the other way counts as inactive or inconclusive. Numbered stars: 1 amine (or outer) side, 2 acyl side, 3 side chain; on linkers, the order of the positions; unused ones are H or OH. Bridge positions count the residues as written; N and C are the ends. Square brackets hold non-standard residues; d marks the D form. Peptide text beside a SMILES is read from it. I, II: the chains in the order shown. Actinocin(9to1) = Cc1c2oc3c(C)ccc(C(=O)[*:1])c3nc-2c(C(=O)[*:2])c(N)c1=O; NMeV = CN[C@H](C(=O)O)C(C)C; Sar = CNCC(=O)O

Columns and labels:
[1] = qHTS Assay for Identifying Gametocytocidal Compounds (AID 743244); also: potency is read from the fitted curve at half-maximal effect;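 as to max response: % is scaled to controls: 0 for no effect and ±100 for the full control effect; actives lower the fluorescent signal which means gametocytes are killed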; conditions: P. falciparum 3D7 stage III-V gametocytes, alamarBlue, 72 h; max response: stronger effect = lower value
In short: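 Fluorescence at Ex 525/Em 598 nm, recorded 24 h after alamarBlue addition, reports residual metabolic activity of 3D7 gametocytes (stages III–V) following 72 h compound exposure at 37 °C, 5% CO2.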

[2] = qHTS assay for cell viability of HEK293 cells (AID 743288); conditions: ATP luminescence (CellTiter-Glo), 18 h, stronger effect = lower value; also: % is scaled to controls: 0 for no effect and ±100 for the full control effect; nearly all actives have a fitted effect of over 50% in size
In short: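 Parental HEK293 cells, 2,000 per well, preincubated at least 5 h at 37 C, then exposed to compounds in DMSO for 18 h at 37 C. Viability by CellTiter-Glo ATP luminescence after 30 min at room temperature.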

[3] = qHTS assay for cell viability of the p53RE-bla HCT-116 cell line (AID 743292); conditions: p53RE-bla HCT-116 viability, ATP luminescence, 16 h; series mostly up to 95 µM; also: % is scaled to controls: 0 for no effect and ±100 for the full control effect; nearly all actives have a fitted effect of over 55% in size
In short: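 Readout: CellTiter-Glo luminescence after 30 min RT. Treatment: compounds in DMSO, 16 h, 37 C. Cells: CellSensor p53RE-bla HCT-116, 4,000/well, preincubated 5 h.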

[4] = qHTS profiling of the MIPE4 collection as inhibitors of Plasmodium falciparum (3D7) proliferation (AID 743344; call rule not given here;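 also: scaled between DMSO vehicle wells and 0.29 µM artemisinin as full inhibition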); conditions: P. falciparum 3D7 in erythrocytes, SYBR Green DNA fluorescence, 72 h; at 28.5 µM (top of the series) unless noted
In short: (§1)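 Erythrocytes infected with P. falciparum (0.3% parasitemia, 2.5% hematocrit) incubated with compounds 72 h at 37 C, 5% CO2. Lysis with saponin/Triton buffer containing SYBR Green I, overnight at room temperature in the dark; DNA fluorescence (485/535 nm) normalised to 0.29 uM artemisinin and DMSO.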

[5] = qHTS profiling for inhibitors of Plasmodium falciparum (3D7) proliferation (AID 743322);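 also: infected erythrocytes exposed to compound for 72 h before lysis; 100% = DMSO vehicle wells and 0% = 0.29 µM artemisinin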; conditions: P. falciparum 3D7 proliferation; at 28.7 µM (top of the series) unless noted
In short: as §1

[6] = qHTS profiling for inhibitors of Plasmodium falciparum (DD2) proliferation (AID 743323; call rule not given here); conditions: lower = more inhibition; at 28.7 µM (top of the series) unless noted
In short: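 Parasite proliferation measured via DNA-dye fluorescence, as uninfected erythrocytes lack DNA. Cultures at 0.3% parasitemia and 2.5% hematocrit incubated 72 h with compound; signal scaled between vehicle and 0.29 uM artemisinin wells.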

[7] = qHTS profiling for inhibitors of Plasmodium falciparum (HB3) proliferation (AID 743324); conditions: Plasmodium falciparum HB3 blood-stage proliferation; at 28.7 µM (top of the series) unless noted;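 also: 100% = DMSO vehicle wells and 0% = artemisinin-treated control wells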
In short: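 P. falciparum HB3 grown in erythrocytes (0.3% parasitemia, 2.5% hematocrit final) with compound for 72 h at 37 C, 5% CO2. Parasite DNA detected by SYBR Green after saponin/triton lysis overnight; normalized to 0.29 uM artemisinin and DMSO.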

C[C@H]1C[C@H]2[C@@H]3CCC4=CC(=O)C=C[C@]4(C)[C@@]3(Cl)[C@@H](O)C[C@]2(C)[C@@]1(O)C(=O)CO
max response [1]: 3.92% (inactive) | max response [2]: -18.8% (inactive) | outcome [3]: inactive

CN(C)/N=N/c1nc[nH]c1C(N)=O
max response [1]: 5.22% (inactive) | max response [2]: 4.22% (inactive) | outcome [3]: inactive

COc1ccc(CN2CCN(C(c3ccc(F)cc3)c3ccc(F)cc3)CC2)c(OC)c1OC
max response [1]: 1.04% (inactive) | parasite growth, % of DMSO control [4]: 4.59%

Cc1ccc(C(=O)C(C)CN2CCCCC2)cc1 (stereo unspecified)
Potency [1]: 22.4 µM (active) | max response [1]: -1.77% (inactive)

COc1ccc(C2C(=O)c3ccccc3C2=O)cc1
max response [1]: 5.04% (inactive)

COc1cccc2c1C(=O)c1c(O)c3c(c(O)c1C2=O)C[C@@](O)(C(=O)CO)C[C@@H]3O[C@H]1C[C@H](N)[C@H](O)[C@H](C)O1
Potency [1]: 526 nM (active) and 2.82 µM (active) | max response [1]: -8.37% (inactive) | outcome [3]: inactive | remaining parasite growth % (stronger effect = lower value) [5]: -4.76% | activity, percent of control [6]: -2.65% | remaining proliferation (% of control), lower = more inhibition [7]: -0.62%

NCCCC[C@H](N[C@@H](CCc1ccccc1)C(=O)O)C(=O)N1CCC[C@H]1C(=O)O
max response [1]: -3.1% (inactive)

CC(=O)O[C@]1(C(C)=O)CC[C@H]2[C@@H]3C[C@H](C)C4=CC(=O)CC[C@]4(C)[C@H]3CC[C@@]21C
outcome [3]: inactive

COC1=CC(=O)C[C@@H](C)[C@]12Oc1c(Cl)c(OC)cc(OC)c1C2=O
max response [1]: 1.7% (inactive) | max response [2]: -14.5% (inactive) | outcome [3]: inactive

CN1CCN(CCCN2c3ccccc3Sc3ccc(S(=O)(=O)N(C)C)cc32)CC1
Potency [1]: 5.64 µM (active) | remaining parasite growth % (stronger effect = lower value) [5]: 1.46% [at 9.63 µM] | activity, percent of control [6]: 2.48% [at 9.63 µM] | remaining proliferation (% of control), lower = more inhibition [7]: 1.27% [at 9.63 µM] | parasite growth, % of DMSO control [4]: 63.5% [at 9.64 µM]

NCCc1ccn[nH]1
max response [1]: 5.14% (inactive)

C=C(CC)C(=O)c1ccc(OCC(=O)O)c(Cl)c1Cl
max response [2]: -7.15% (inactive) | outcome [3]: inactive

Cc1c2oc3c(C)ccc(C(=O)N[C@@H]4C(=O)N[C@H](C(C)C)C(=O)N5CCC[C@H]5C(=O)N(C)CC(=O)N(C)[C@@H](C(C)C)C(=O)O[C@@H]4C)c3nc-2c(C(=O)N[C@@H]2C(=O)N[C@H](C(C)C)C(=O)N3CCC[C@H]3C(=O)N(C)CC(=O)N(C)[C@@H](C(C)C)C(=O)O[C@@H]2C)c(N)c1=O (I: T[dV]P[Sar][NMeV] / II: T[dV]P[Sar][NMeV]; ester I:1-I:C, II:1-II:C; linker I:N-II:N via Actinocin(9to1))
Potency [1]: 0.0708 µM (active) | outcome [3]: inactive

CC(O)(P(=O)(O)O)P(=O)(O)O
max response [1]: -10.1% (inactive) | max response [2]: -5.92% (inactive) | outcome [3]: inactive

Oc1c(Cl)cc(Cl)cc1Sc1cc(Cl)cc(Cl)c1O
max response [1]: 20.1% (inactive) | outcome [3]: inactive

C=CCc1ccc(O)c(OC)c1
max response [1]: 4.9% (inactive) | max response [2]: -4.89% (inactive) and -5.68% (inactive) | outcome [3]: inactive

CC(O)C(=O)O (stereo unspecified)
max response [1]: -6.68% (inactive) | max response [2]: 1.72% (inactive) | outcome [3]: inactive

OCc1ccccc1O
max response [1]: 23.6% (inactive)

Cc1cc(=O)n(-c2ccccc2)n1C
max response [1]: 18.5% (inactive) | max response [2]: -2.36% (inactive) | outcome [3]: inactive

COc1cccc2c1C(=O)c1c(O)c3c(c(O)c1C2=O)C[C@@](O)(C(C)=O)C[C@@H]3O[C@H]1C[C@H](N)[C@H](O)[C@H](C)O1
Potency [1]: 6.31 µM (active) | outcome [3]: inactive

CC[C@@H](CO)NCCN[C@@H](CC)CO
max response [1]: 6.57% (inactive) | parasite growth, % of DMSO control [4]: 98.8%

O=c1ccc2ccccc2o1
max response [1]: 15.4% (inactive) | max response [2]: 8.9% (inactive) and -9.16% (inactive) and -5.08% (inactive) | outcome [3]: inactive

CC(=O)Oc1ccc(C(c2ccc(OC(C)=O)cc2)c2ccccn2)cc1
max response [1]: 7.87% (inactive) | max response [2]: -9.96% (inactive)
